Assay [1] in a line: qHTS assay to identify aromatase inhibitors - cell viability counter screen (AID 743084;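 note: cells stimulated with testosterone during compound exposure; nearly all actives have a fitted effect of over 55% in size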). (In qHTS, concentration-response curves come from the screen itself.)
The target in assay [2] is Aryl hydrocarbon receptor (Homo sapiens) (UniProt P35869). Put plainly: qHTS assay to identify small molecule that activate the aryl hydrocarbon receptor (AhR) signaling pathway (AID 743085).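 For activation: HG2L7.5c1 human HepG2 liver cells with stably integrated DRE-driven firefly reporter; series mostly up to about 70 µM.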 Note: nearly all actives have a fitted effect of over 15% in size. Note: potency is the fitted concentration of half-maximal effect. Summed up: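 24 h compound exposure, 37C, HepG2-derived HG2L7.5c1 cells with DRE-responsive luciferase. Readouts: fluorescence viability, then luminescence at room temperature after 30 min.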
Aryl hydrocarbon receptor (Homo sapiens), sequence (P35869 whole entry, looked up): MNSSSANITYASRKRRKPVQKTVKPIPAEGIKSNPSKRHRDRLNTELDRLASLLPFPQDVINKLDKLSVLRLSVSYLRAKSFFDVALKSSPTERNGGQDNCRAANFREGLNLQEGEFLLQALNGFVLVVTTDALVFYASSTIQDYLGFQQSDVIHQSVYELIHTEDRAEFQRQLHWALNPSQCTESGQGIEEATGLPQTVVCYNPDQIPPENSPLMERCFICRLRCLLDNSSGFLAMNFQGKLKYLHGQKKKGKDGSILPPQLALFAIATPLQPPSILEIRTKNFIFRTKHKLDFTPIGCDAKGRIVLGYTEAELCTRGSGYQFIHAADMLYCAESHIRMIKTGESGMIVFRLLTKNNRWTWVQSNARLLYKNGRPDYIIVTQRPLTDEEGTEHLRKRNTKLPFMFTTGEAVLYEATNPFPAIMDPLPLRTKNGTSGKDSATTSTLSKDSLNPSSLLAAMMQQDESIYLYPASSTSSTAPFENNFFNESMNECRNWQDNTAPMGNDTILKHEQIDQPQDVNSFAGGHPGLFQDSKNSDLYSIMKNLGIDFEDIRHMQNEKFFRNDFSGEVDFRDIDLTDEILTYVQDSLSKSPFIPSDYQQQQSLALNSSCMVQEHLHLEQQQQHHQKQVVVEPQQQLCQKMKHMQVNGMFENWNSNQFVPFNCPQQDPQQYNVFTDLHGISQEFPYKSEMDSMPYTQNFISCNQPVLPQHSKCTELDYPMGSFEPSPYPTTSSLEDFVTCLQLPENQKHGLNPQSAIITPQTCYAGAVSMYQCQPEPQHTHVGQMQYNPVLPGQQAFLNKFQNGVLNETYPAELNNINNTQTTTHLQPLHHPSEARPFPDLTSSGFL

Assay [3] is described as follows: qHTS assay to identify small molecule that activate the aryl hydrocarbon receptor (AhR) signaling pathway - cell viability counter screen (AID 743086).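 Note: HepG2 liver cells carrying the AhR DRE luciferase reporter; series mostly up to about 70 µM; nearly all actives have a fitted effect of over 45% in size.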 Summed up: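 HepG2-AhR-luc (HG2L7.5c1) cells, 4000/well, treated 24 h at 37 C with compound; viability measured as CellTiter-Fluor fluorescence after 30 min in the same wells as the luciferase read.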
For assay [4], the target named is Peroxisome proliferator-activated receptor gamma (Homo sapiens) (UniProt P37231). Put plainly: qHTS assay to identify small molecule agonists of the peroxisome proliferator-activated receptor gamma (PPARg) signaling pathway (AID 743094; active = well fitted activation curve with a large enough effect in the signal ratio in the repeat runs, not every such curve was filed as active; the % refers to the signal ratio). Summed up:
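Reporter activation was scored by fluorescence of cleaved LiveBLAzer B/G substrate (1 h, room temperature) in PPARg-bla HEK293H cells previously treated 17 h at 37C with DMSO-dissolved compounds.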

Assay [5] has the same target. Put plainly: qHTS assay to identify small molecule antagonists of the peroxisome proliferator-activated receptor gamma (PPARg) signaling pathway (AID 743191; calls by dose curve; note: series mostly up to about 63 µM; nearly all actives have a fitted effect of over 30% in size). The essentials: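 GeneBLAzer PPARg UAS-bla HEK293H cells, 5 h post-plating, exposed to compounds 17 h at 37C. LiveBLAzer B/G FRET substrate added for 1 h at room temperature; beta-lactamase reporter read by fluorescence intensity.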

Assay [6] is described as follows: qHTS assay to identify small molecule antagonists of the peroxisome proliferator-activated receptor gamma (PPARg) signaling pathway - cell viability counter screen (AID 743194). Note: nearly all actives have a fitted effect of over 55% in size. The essentials:
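Cytotoxicity counter screen in PPARg-bla HEK293H cells, same wells as reporter assay. Compounds plus 50 nM rosiglitazone (final) for 17 h at 37 C, then viability read by CellTiter-Glo luminescence.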

Assay [7] in a line: qHTS assay for small molecule agonists of the antioxidant response element (ARE) signaling pathway - cell viability counter screen (AID 743203; calls by dose curve; note: nearly all actives have a fitted effect of over 55% in size). The essentials: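 Viability counter screen: stably transfected ARE-bla HepG2 line, 16 hrs compound exposure at 37C/5% CO2, ATP-based CellTiter-Glo luminescence measured in the reporter wells.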
Assay [8] in a line: qHTS assay for small molecule activators of the heat shock response signaling pathway - cell viability counter screen (AID 743209). Note: nearly all actives have a fitted effect of over 50% in size. Summed up:
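Viability of HSE-bla HeLa cells is measured with CellTiter-Glo in the wells already used for the reporter read. Compound exposure lasts 5 h at 37 C, and luminescence is read after 30 min at room temperature.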

Assay [9] in a line: qHTS assay for small molecule activators of the heat shock response signaling pathway (AID 743210; active = well fitted activation curve with a large enough effect in the signal ratio in the repeat runs, with a control signal flat, not every such curve was filed as active; the % refers to the signal ratio;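 note: HeLa cells with beta-lactamase reporter driven by heat shock elements; series mostly up to about 63 µM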). The essentials: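 Following overnight attachment, HSE-bla HeLa cells received test compounds for 5 h at 37 C; beta-lactamase activity was then detected via FRET substrate fluorescence.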
Assay [10] in a line: qHTS assay for small molecule agonists of the antioxidant response element (ARE) signaling pathway (AID 743202; active = well fitted activation curve with a large enough effect in the signal ratio in the repeat runs, not every such curve was filed as active; the % refers to the signal ratio; note: potency is the fitted concentration of half-maximal effect). Summed up: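 HepG2 ARE-bla cells; 16 h treatment at 37 C; FRET-based beta-lactamase fluorescence read after 2 h substrate incubation at room temperature.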

Records with an inconclusive call do not appear. Calls of active or inactive are those of the source. Unless noted, calls come from the whole dose curve; as a rule, active = well fitted curve in the direction sought with a large enough effect in the repeat runs; inconclusive = weak or mixed curves; inactive = no such curve, though single readings can be large; an effect the other way counts as inactive or inconclusive.

Peroxisome proliferator-activated receptor gamma (Homo sapiens), sequence (P37231 whole entry, looked up): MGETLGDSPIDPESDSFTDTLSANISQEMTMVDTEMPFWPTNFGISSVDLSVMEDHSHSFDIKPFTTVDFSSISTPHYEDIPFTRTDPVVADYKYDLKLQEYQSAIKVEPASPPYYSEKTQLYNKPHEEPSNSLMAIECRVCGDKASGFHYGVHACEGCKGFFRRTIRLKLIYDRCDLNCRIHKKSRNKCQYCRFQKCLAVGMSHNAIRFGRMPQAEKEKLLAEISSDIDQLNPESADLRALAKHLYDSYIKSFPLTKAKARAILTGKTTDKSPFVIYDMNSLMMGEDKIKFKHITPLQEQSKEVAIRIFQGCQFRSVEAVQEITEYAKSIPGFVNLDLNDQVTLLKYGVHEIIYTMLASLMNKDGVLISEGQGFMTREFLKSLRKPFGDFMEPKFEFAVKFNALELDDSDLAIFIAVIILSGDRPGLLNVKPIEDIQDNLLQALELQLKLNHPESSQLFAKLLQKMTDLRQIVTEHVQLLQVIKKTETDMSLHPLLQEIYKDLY

For the molecule `CC(S)C(=O)NCC(=O)O` (stereo unspecified), the Potency result in assay [1], in assay [2], in [3] and in [5] was “inactive” throughout. Besides, the result in [4], in assay [6], in assay [7], in assay [8] and in [9] was inactive.

`O=C1O[C@@H]2[C@@H](O)[C@H](O)O[C@@H]2[C@H]1O`: the Potency entry in [1], in [2], in [3] and in assay [5] was “inactive” throughout. The molecule was classed as inactive in assay [4], in assay [6], in assay [7] and in assay [8].

As for `O=C1c2ccccc2C(=O)C1c1ccccc1`, the Potency result in [1], in assay [2], in assay [3], in assay [5] and in assay [10] was “inactive” each time. Besides, the call in assay [4], in [7] and in [8] was inactive.

In the case of `CCNC(=O)C1CC(C)CCC1C(C)C` (stereo unspecified), the Potency entry in assay [1], in [2], in assay [3] and in assay [5] was “inactive” each time. The molecule was classed as inactive in [4], in [6], in assay [7] and in assay [8].

On to `Nc1ncnc(Nc2ccccc2)n1`, for which the Potency entry in assay [1], in assay [2], in [3] and in [5] was “inactive” throughout. Besides, the molecule was classed as inactive in assay [4], in [6], in assay [7], in assay [8] and in assay [9].

In the case of `FC(F)(F)c1ccccc1-n1ccnc1`, the Potency result in assay [1], in [2], in assay [3] and in [5] was “inactive” each time. Besides, the molecule was called inactive in assay [4], in assay [6], in [7], in assay [8] and in assay [9].

Take `Cc1cccc2nccnc12`: the Potency entry in assay [1], in [2], in assay [3] and in [10] was “inactive” in each case. The result in [4], in [6], in [7] and in [8] was inactive.

In the case of `Cc1cc2cc3c(C)cc(=O)oc3c(C)c2o1`, the Potency result in [1], in [2], in [3] and in assay [5] was “inactive” throughout. Also, the call in [4], in assay [6], in assay [7] and in assay [8] was inactive.

Consider `CN=C(NC#N)Nc1ccc(C2=NNC(=O)CC2C)cc1` (stereo unspecified), for which the Potency result in assay [1], in assay [2], in assay [3] and in [5] was “inactive” throughout. For the same molecule, the molecule was called inactive in [4], in assay [6], in [7] and in assay [8].

In the case of `CCCCNC1CC(C)(C)NC(C)(C)C1`, the Potency result in [1], in assay [2], in assay [3], in assay [5] and in [10] was “inactive” in each case. Moreover, the result in [4], in assay [7] and in assay [8] was inactive.

On to `CC(C)(C)NC(N)=O`, for which the Potency result in assay [1], in assay [2], in assay [3] and in [5] was “inactive” throughout. Moreover, the molecule was called inactive in [4], in [6], in assay [7], in assay [8] and in assay [9].

`BrCCCCCBr`: the Potency entry in [1], in assay [2], in [3] and in assay [10] was “inactive” throughout. Further, the outcome in assay [4], in assay [6], in assay [7] and in [8] was inactive.

`CCC(C=O)CC`: the Potency entry in assay [1], in [2], in assay [3], in [5] and in assay [10] was “inactive” each time. Also, the outcome in assay [4], in assay [7], in assay [8] and in assay [9] was inactive.

As for `C=C(C)C(=O)OCCNC(C)(C)C`, the Potency entry in [1], in assay [2], in [3] and in assay [5] was “inactive” throughout. Moreover, the molecule was called inactive in [4], in [6], in assay [7], in assay [8] and in assay [9].

As to `C=CCCCCCCCCCCCC`, the Potency entry in assay [1], in [2], in assay [3] and in [5] was “inactive” each time. Besides, the outcome in [4], in assay [6], in assay [7], in assay [8] and in [9] was inactive.

In the case of `CC(C)=O`, the Potency result in [1], in assay [2], in [3] and in [10] was “inactive” each time. Further, the molecule was called inactive in [4], in assay [6], in [7] and in assay [8].

`O=C(Nc1ccc(Cl)c(Cl)c1)C1CC1`: the Potency result in assay [1], in assay [3] and in [5] was “inactive” each time. Besides, the Potency in [2] is 29.8 µM (active); in assay [10], 15 µM (active). The molecule was classed as inactive in [4], in [7], in assay [8] and in assay [9].

Take `N#Cc1ccc(C(=O)O)cc1`: the Potency result in [1], in [2], in assay [3] and in assay [10] was “inactive” each time. Further, the molecule was classed as inactive in assay [4], in assay [6], in assay [7] and in [8].

On to `CC(=C(CCOC(=O)C(C)C)SSC(CCOC(=O)C(C)C)=C(C)N(C=O)Cc1cnc(C)nc1N)N(C=O)Cc1cnc(C)nc1N`, for which the Potency result in assay [1], in [2], in assay [3] and in assay [5] was “inactive” each time. The call in [4], in assay [6], in [7] and in assay [8] was inactive.

On to `C=COCCOCCOCCOC=C`, for which the Potency result in assay [1], in [2], in assay [3] and in assay [10] was “inactive” in each case. In addition, the result in assay [4], in assay [6], in [7] and in assay [8] was inactive.

In the case of `Cc1ccsc1/C=C/C1=NCCCN1C`, the Potency entry in assay [1], in assay [2], in assay [3] and in assay [10] was “inactive” each time. Moreover, the result in assay [4], in [6], in [7] and in [8] was inactive.

`COc1cc(NS(=O)(=O)c2ccc(N)cc2)nc(OC)n1`: the Potency result in assay [1], in assay [2], in [3] and in assay [5] was “inactive” throughout. Besides, the call in [4], in assay [6], in [7], in assay [8] and in [9] was inactive.

With `CC(CN)CC(C)(C)CCN` (stereo unspecified), the Potency entry in assay [1], in assay [2] and in assay [3] was “inactive” in each case. Further, the result in assay [4], in assay [6], in assay [7], in assay [8] and in assay [9] was inactive.

In the case of `CCCCCCCCSCC`, the Potency result in assay [1], in assay [2] and in assay [3] was “inactive” each time. Moreover, the molecule was called inactive in [4], in assay [6], in assay [7], in assay [8] and in assay [9].

Turning to `CCCCCCCC/C=C\CCCCCCCC(=O)OCCCC`, the Potency result in assay [1], in assay [2] and in [3] was “inactive” each time. In addition, the outcome in assay [4], in assay [6], in assay [7] and in [8] was inactive.

Take `Nc1nnc(-c2cccc(Cl)c2Cl)c(N)n1`: the Potency result in [1], in assay [2], in [3] and in assay [10] was “inactive” in each case. Besides, the molecule was called inactive in assay [4], in [6], in assay [7], in [8] and in [9].

With `CC(C)OC(=O)CCCCC(=O)OC(C)C`, the Potency entry in assay [1] and in assay [3] was “inactive” each time. The Potency in [2] is 54.6 µM (active). Also, the molecule was called inactive in [4], in [6], in assay [7] and in assay [8].

For `CC(=O)CCCCn1c(=O)c2c(ncn2C)n(C)c1=O`, the Potency entry in assay [1], in assay [2], in assay [3] and in assay [10] was “inactive” in each case. In addition, the result in [4], in assay [6], in assay [7], in assay [8] and in assay [9] was inactive.

In the case of `CCO[Si](CCCS)(OCC)OCC`, the Potency entry in assay [1], in assay [2] and in assay [3] was “inactive” each time. For the same molecule, the molecule was called inactive in assay [4], in assay [6], in assay [7], in [8] and in assay [9].

The values above are taken from PubChem BioAssay (Tox21).
